Among all 53,000 compounds or so, about 900 (1.7%) showed an effect of 50% or more. The sample as a whole holds a higher share of strong results than the screen did.
These compounds were tested on Mycobacterium tuberculosis (assay: Cornell - Phenotypic assay to identify agents that inhibit growth of Mycobacterium tuberculosis). Conditions: 10 mM as filed; unlikely as a test dose.
Type: functional
Parameters: scale not given: direction of the effect not stated beside the values
In the case of COc1ccc(CNC(Cc2ccsc2)c2ccc(C)cn2)c(OC)c1 (centres undefined), the “Percent Effect” value is reported as 18.63%.
Cc1ccc(-c2nnc(CN3CCN(c4ccccn4)CC3)o2)cc1 was tested, and the “Percent Effect” value was -16.82%.
O=c1c2ccccc2nc2n1CCN(Cc1cccs1)CC2 was tested, and the “Percent Effect” value was 20.89%.
Cc1ccc(CN(CC(=O)NCC2CCOC2)c2ccc(F)cc2)o1 (centres undefined) was tested, and the “Percent Effect” value was 104.7%.
In the case of O=C(O)C(F)(F)F.O=C(O)C(F)(F)F.O=C(O)c1c(-c2cccnc2)ncc2c1CCN(Cc1ccccn1)C2, the “Percent Effect” value is reported as -51.27%.
For CN(CC(=O)NCc1ccccn1)C1CCCN(c2cccnn2)C1 (centres undefined), the “Percent Effect” value was -22.52%.
With CS(=O)(=O)N1CCCC12CCCN(S(=O)(=O)c1ccc(F)cc1)C2 (centres undefined) the “Percent Effect” value was -19.89%.
In the case of Cc1nc(C)c(C(=O)N2CCc3ccc(F)cc3C2C)o1 (centres undefined), the “Percent Effect” value is reported as 37.91%.
In the case of CCC(CN1CCOCC1)n1cncc1-c1ccc2c(c1)CCN2CC.Cl (centres undefined), the “Percent Effect” value is reported as 11.86%.
In the case of CN1C[C@@H](C(=O)NCC(F)(F)F)[C@@]2(CCc3ccccc3C(=O)N2)C1, the “Percent Effect” value is reported as 4.729%.
In the case of NC(=O)c1ccc(C(=O)N(Cc2ccc(O)cc2)CC2CC2)cc1, the “Percent Effect” value is reported as -5.401%.
For COCc1ccc(CNC(=O)C2=NN(c3ccccc3)C(=O)CN2)cc1, the “Percent Effect” value was -8.016%.
With CC(=O)c1ccc(N2CCCC(CO)(Cc3ccccc3C)C2)nc1 (centres undefined) the “Percent Effect” value was 13.02%.
In the case of NC(=O)C(NC(=O)COC1CCCC1)c1ccccc1 (centres undefined), the “Percent Effect” value is reported as 21.89%.
In the case of NC1(c2nc(-c3ccccc3)cc(=O)[nH]2)CCCC1, the “Percent Effect” value is reported as 17.2%.
Cc1ccc(-n2nnc(C(=O)NCC3CCCCC3)n2)cc1 was tested, and the “Percent Effect” value was 32.3%.
With Cc1cc(N(C)C)nc(C2(C)CCCNC2)n1 (centres undefined) the “Percent Effect” value was -30.33%.
For C1CN(Cc2noc(C3CC3)n2)CCN(Cc2nnc(C3CC3)o2)C1, the “Percent Effect” value was -22.59%.
In the case of COc1ccccc1C(=O)N1CCOC2(CCCN(C(C)=O)C2)C1 (centres undefined), the “Percent Effect” value is reported as 23.26%.
For Cc1nc(NC2CCCC2)cc(C2CCN2C(=O)c2ccccn2)n1 (centres undefined), the “Percent Effect” value was -60.39%.
For NC(=O)C(NC(=O)COC1CCCCC1)c1ccccc1 (centres undefined), the “Percent Effect” value was 22.67%.
With CCC(CO)NCc1ccc(-c2ccc(Br)cc2)o1.Cl (centres undefined) the “Percent Effect” value was 52.02%.
In the case of CC(=O)c1c(C)nn(CC(=O)Nc2ccc(F)cc2)c1C, the “Percent Effect” value is reported as -30.72%.
For Cc1oc(C)c(C(=O)NS(=O)(=O)c2ccc3c(c2)OCCCO3)c1C, the “Percent Effect” value was 58.42%.
For CCc1cc(N(C)Cc2cc[nH]n2)n2nc(C)c(C)c2n1, the “Percent Effect” value was 4.829%.
For CC(C)c1cc(CN2CCC(CC(=O)O)CC2)no1, the “Percent Effect” value was -2.549%.
With Cc1ncsc1CNc1cccc(OCCN2CCCC2)c1 the “Percent Effect” value was 16.77%.
With CC(C)c1nn(C)c(N(C)C)c1CNCC(O)c1ccccc1F (centres undefined) the “Percent Effect” value was 40.49%.
For CCOCCOC(C)C(=O)Nc1nccn1Cc1ccccc1 (centres undefined), the “Percent Effect” value was 4.045%.
COc1ccc(Cl)cc1-c1nc(N)nc(N)n1 was tested, and the “Percent Effect” value was -5.371%.
CNC(=O)CNCC1(O)CCCN(Cc2ccc(F)c(F)c2)C1=O (centres undefined) was tested, and the “Percent Effect” value was -12.88%.
COC(=O)C(C)NC(=O)CSCc1nc(O)c2cc(C(C)C)sc2n1 (centres undefined) was tested, and the “Percent Effect” value was 10.11%.
With Cc1cccc(NC(=O)N2CCC3(CCC(C(=O)N(C)C)O3)CC2)c1 (centres undefined) the “Percent Effect” value was -3.897%.
In the case of Cc1noc(NC(=O)c2ccc(C)c(F)c2)n1, the “Percent Effect” value is reported as 108.6%.
Cc1ccccc1CS(=O)(=O)c1nnc(C(C)NC(=O)OC(C)(C)C)o1 (centres undefined) was tested, and the “Percent Effect” value was 104.2%.
With CS(=O)(=O)N1CCC(CNC(=O)c2cnccn2)CC1 the “Percent Effect” value was -29.61%.
In the case of O=C(Nc1ccnc(OC2CCOC2)c1)c1ccccc1Cl (centres undefined), the “Percent Effect” value is reported as 61.48%.
For Cn1ccnc1CN1CCCN(C(=O)c2ccc3ccccc3c2)CC1, the “Percent Effect” value was 4.708%.
With Cc1nnc(C2Cc3ccccc3CN2Cc2ncc(Cl)n2C)o1 (centres undefined) the “Percent Effect” value was -18.28%.
For CN(CCCOc1ccccc1)Cc1nc2c(cnn2C)c(=O)[nH]1, the “Percent Effect” value was 27.35%.
With NC(=O)CCSc1n[nH]c(-c2ccc3c(c2)CCC3)n1 the “Percent Effect” value was 8.887%.
For COc1cccc(CN2CCCCCC2c2sccc2C)c1O (centres undefined), the “Percent Effect” value was 53.6%.
For Cc1ccc(Oc2cc(CN)ccn2)cc1C.Cl, the “Percent Effect” value was -26.7%.
With CC(C)c1nnc(CN(C)C(c2ccccc2)c2ccc(F)cc2)o1 (centres undefined) the “Percent Effect” value was 32.65%.
In the case of CCCc1cc(=O)[nH]c(-n2nc(-c3cccs3)cc2N)n1, the “Percent Effect” value is reported as 94.38%.
In the case of Cc1cccc2c1CCN(c1cc(N3CCCC3CO)ncn1)C2 (centres undefined), the “Percent Effect” value is reported as 67.12%.
For c1cnc(N2CCC(c3csc(Nc4cnccn4)n3)CC2)nc1, the “Percent Effect” value was 78.58%.
For Cc1cc(C(C)(O)CNC(=O)c2ccc(Br)o2)c(C)o1 (centres undefined), the “Percent Effect” value was 53.63%.
COc1cccc(O[C@H]2CCN(c3nc(C)cc(C)n3)CC[C@@H]2O)c1 was tested, and the “Percent Effect” value was 6.067%.
For O=C(Nc1ccc2c(c1)OCO2)N1CCN(CCn2ccnc2)CC1, the “Percent Effect” value was -27.6%.
In the case of Cc1[nH]n(-c2ccccc2)c2nnc(N)c1-2, the “Percent Effect” value is reported as 107.4%.
CC(SCC(=O)N(C)CC(=O)NC1CC1)c1cc(F)ccc1F (centres undefined) was tested, and the “Percent Effect” value was -24.27%.
With C[C@@H]1CN(C2CCN(Cc3nn(C)c4cccc(Cl)c34)CC2)C[C@H](C)O1 the “Percent Effect” value was -20.95%.
For Cn1ccc2c(NC(=O)Cn3ncc4c(c3=O)CCCC4)cccc21, the “Percent Effect” value was 50.09%.
In the case of O=C(c1ccoc1)N1CCCn2cnc(COCC3CC3)c2C1, the “Percent Effect” value is reported as 7.498%.
In the case of CCCn1cc(C(=O)N2CCCC(Cc3nccs3)C2)cn1 (centres undefined), the “Percent Effect” value is reported as -22.26%.
With CC(C)c1noc(CCNC(=O)N2CCN(c3cccs3)CC2)n1 the “Percent Effect” value was 4.976%.
In the case of O=C(O)C(F)(F)F.c1cnc(N2CCC3(COCc4cnc(-c5cccnc5)nc43)C2)nc1 (centres undefined), the “Percent Effect” value is reported as -17.47%.
Cc1ccc(-c2noc(C3CCN3C(=O)c3c(C)noc3C)n2)s1 (centres undefined) was tested, and the “Percent Effect” value was 48.41%.
CC(C)NC(=O)Cc1cnc(-n2cccc2)s1 was tested, and the “Percent Effect” value was 43.3%.
In the case of Cc1ccc(NC(=O)CNc2cccc3c2CCCC3)c(Br)c1, the “Percent Effect” value is reported as 51.04%.
For CNC(=O)c1sc2ccccc2c1C1CCN(c2cc(C)nc(C)n2)C1 (centres undefined), the “Percent Effect” value was -31.24%.
With CC(C)C[C@H](N)COc1cccc(F)c1Oc1ccc(Cl)cc1 the “Percent Effect” value was 107.4%.
With COc1ccc(NC(=O)CNc2cccc3c2CCCC3)c(OC)c1 the “Percent Effect” value was 76.54%.
With Cc1ccc(C(=O)N2CCSCC2)cc1NC(=O)NCCO the “Percent Effect” value was 4.458%.
In the case of Cc1cc(CC(=O)NC2CCCN(Cc3ccccc3)C2=O)n[nH]1 (centres undefined), the “Percent Effect” value is reported as -5.186%.
With CC1c2cccn2CCN1C(=O)CCc1nc(C2CC2)no1 (centres undefined) the “Percent Effect” value was 7.661%.
For CCCN1C(=O)CC(N2CCN(c3ccc(F)cc3)CC2)C1=O (centres undefined), the “Percent Effect” value was -5.623%.
For CN(Cc1cccnc1)[C@@H]1CN(c2ncc(F)cn2)[C@@H]2CCCO[C@H]12, the “Percent Effect” value was 19.63%.
For COc1ccc(-c2nc(CNC(C)Cn3cccn3)cs2)cc1 (centres undefined), the “Percent Effect” value was 49.5%.
Nc1cc(-c2nccnc2N2CCCC2)c2cc[nH]c2n1 was tested, and the “Percent Effect” value was -1.136%.
With CNCC(=O)N1CCC(c2cccc(Oc3ccccc3)n2)CC1 the “Percent Effect” value was 5.467%.
With CC1(Cc2ccc(F)cc2)Cc2cc(C(=O)NCCO)ccc2O1 (centres undefined) the “Percent Effect” value was 0.603%.
With CC(c1ccc(F)cc1F)N1CCN(CCC(=O)NC(N)=O)CC1 (centres undefined) the “Percent Effect” value was -2.983%.
CN1CCN(c2nc(O)cc(Cc3ccccc3F)n2)CC1 was tested, and the “Percent Effect” value was 10.81%.
With COc1ncccc1CNC(=O)NC(C)Cn1cccn1 (centres undefined) the “Percent Effect” value was -6.466%.
In the case of CC1(C(N)=O)CN(S(=O)(=O)c2cccc(F)c2)CCO1 (centres undefined), the “Percent Effect” value is reported as -8.727%.
With O=C(O)C(F)(F)F.O=C([C@H]1C[C@H]2OCC[C@H]2N(Cc2ccccn2)C1)N1CCCCO1 the “Percent Effect” value was -19.88%.
For Cn1cccc1C(O)CNC(=O)c1ccc2nsnc2c1 (centres undefined), the “Percent Effect” value was 20.08%.
In the case of O=C(c1cc(C2CC2)on1)N1C[C@H]2CC[C@](O)(c3ccccc3F)[C@H]2C1, the “Percent Effect” value is reported as 7.092%.
For CC(C)N(C(=O)Cn1c(-c2ccco2)cc2cccnc21)C(C)C.Cl, the “Percent Effect” value was 99.58%.
With CCCc1nc(N2CCSCC2)c2c(n1)c(C)nn2CC the “Percent Effect” value was 16.49%.
CCN(Cc1cccs1)S(=O)(=O)N(C)C(C)C was tested, and the “Percent Effect” value was 30.52%.
For O=C(NC(Cc1ccsc1)c1nccs1)C1CC1 (centres undefined), the “Percent Effect” value was 1.52%.
In the case of O=C(NCCc1ccc(Cl)s1)N1CCS(=O)(=O)CC1, the “Percent Effect” value is reported as 3.625%.
For Cc1cc2nc(C(C)C)cc(N3CCN(c4ccc(O)cc4)CC3)n2n1, the “Percent Effect” value was 103.7%.
Br.COc1ccc(OCCc2cc(C3CCN(CC(C)C)C3)n[nH]2)cc1 (centres undefined) was tested, and the “Percent Effect” value was 44.88%.
With O=C(O)c1cc(/C=C/c2ccccc2)ncn1 the “Percent Effect” value was 65.58%.
For Cc1nnc(CN(Cc2cccc(Br)c2)C2CC2)o1, the “Percent Effect” value was 22.14%.
In the case of CC(C)n1ccc(-c2cc(C(=O)N3CCN(C)CC3)c3ccccn23)n1.O=C(O)C(F)(F)F, the “Percent Effect” value is reported as -46.58%.
For COc1cc(Oc2ccc(C(F)(F)F)cn2)ccc1CN1CCCC1, the “Percent Effect” value was 21.65%.
For CCC(C)NC(=O)CS(=O)(=O)Cc1ccccc1Cl (centres undefined), the “Percent Effect” value was 2.34%.
In the case of Cc1nn(CC(=O)N2CCN(c3ccc(F)cc3)CC2)c(C)c1Cl, the “Percent Effect” value is reported as -1.208%.
With Cc1cc(C(F)(F)F)nc(N2CCN3CCCC3C2)n1 (centres undefined) the “Percent Effect” value was -50.74%.
NCc1ccccc1Sc1ccc(O)cc1.O=C(O)/C=C\C(=O)O was tested, and the “Percent Effect” value was 11.62%.
In the case of COc1cccc(C2SCC(=O)Nc3ccsc32)c1OC (centres undefined), the “Percent Effect” value is reported as 25.58%.
With COC(=O)N1CCN2C[C@H](CO)[C@@H](c3ccccc3)[C@H]2C1 the “Percent Effect” value was 9.303%.
For O=C(NCCC(=O)N1CCCC1)c1ccc(SCc2cccnc2)cc1, the “Percent Effect” value was 35.93%.
CNc1cc(-c2ccccc2CN)c2cc[nH]c2n1 was tested, and the “Percent Effect” value was 23.62%.

Source: ChEMBL document CHEMBL3988442, “University of Dundee, Small-Polar-MMV Screening Library” (2021)
